Assay results published in PubChem BioAssay (NCATS).
Records with an inconclusive call do not appear. Calls of active or inactive are those of the source. Calls come from the whole dose curve; as a rule, active = well fitted cell-killing curve with a large enough effect; inconclusive = small, poorly fitted or top-dose-only effect; inactive = flat fitted curve, though single readings scatter. Bridge positions count the residues as written; N and C are the ends. Square brackets hold non-standard residues; d marks the D form. Side chains are listed from the residue outwards. Peptide text beside a SMILES is read from it. * marks the point of attachment. Phg(4-OMe) = COc1ccc([C@H](N)C(=O)O)cc1; d(aIle) = CC[C@H](C)[C@@H](N)C(=O)O; d(aThr) = C[C@@H](O)[C@@H](N)C(=O)O; NMeF = CN[C@@H](Cc1ccccc1)C(=O)O; Isobutyryl = CC(C)C(=O)*

assay: HPAF-II Cancer Cell Toxicity qHTS against the NCATS CANVASS Library (AID 1347346); details: HPAF-II viability, CellTiter-Glo ATP luminescence, 72 h; series mostly up to 38.3 µM; activity change, negative = cytotoxicity: at the top concentration; note: nearly all actives have a fitted effect of over 55% in size
Method in brief: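 Luminescence from CellTiter-Glo, added after 72 h compound exposure and a 15 min room-temperature incubation, served as the viability readout. HPAF-II cells (1000/well) received an 11-point concentration series.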
% is set by controls: 0 for no effect and ±100 for the full control effect; potency is the fitted concentration of half-maximal effect.

Compound	Potency	activity change, negative = cytotoxicity
O=C1CC2OCC=C3CN4C5CC3C2[C@@H]2N1c1ccccc1[C@]52C[C@@H]4C1=C[C@H]2C3CC4N(CC[C@@]45c4ccccc4N(C1=O)[C@@H]25)C/C3=C/CO (stereo partly drawn)	21.1 µM (active)	–
CCC(=O)CCCCC[C@@H]1NC(=O)[C@H]2CCCCN2C(=O)[C@H](C(C)C)NC(=O)[C@H](Cc2cn(OC)c3ccccc23)NC1=O	2.98 µM (active)	–
C/C(=C\[C@H](C)C(=O)CCCC1CC(=O)NC(=O)C1)[C@@H]1OC(=O)/C=C/CC/C=C/[C@H](O)[C@@H](O)[C@@H]1C	1.33 µM (active)	–
C=CC(CCCCC)C1C(=O)NC(=O)C1C(=O)C1C(/C=C/C)C=CC2CC(C(=O)O)CC(C)C21 (stereo not drawn)	9.43 µM (active)	–
COc1ccc([C@@H]2CC(=O)c3c(cc(O)c(C/C=C(\C)CCC=C(C)C)c3O)O2)cc1	–	-11.2% [at 7.64 µM] (inactive)
CC(=O)Oc1cc2c(c(OC(C)=O)c1C1CCc3cc(Cl)c(Cl)n31)C(=O)n1c-2cc(Cl)c1Cl (stereo not drawn)	10.6 µM (active)	–
COc1ccc2[nH]c3c(c2c1)CCN1C[C@H]2C[C@@H](OC(=O)c4cc(OC)c(OC)c(OC)c4)[C@H](OC)[C@@H](OC)[C@H]2C[C@H]31	13.3 µM (active)	–
O[C@H]1c2ccccc2-c2c3c(cc4c2[C@@H]1NCC4)OCO3	18.8 µM (active)	–
CC(C)=CC[C@H]1C[C@@]2(CC=C(C)C)C(=O)[C@](CC=C(C)C)(C(=O)C(C(=O)c3ccccc3)=C2O)C1(C)C	6.68 µM (active)	–
C=C[C@](Cl)(CBr)CCC=C(C)C	–	-20.8% (inactive)
C/C(=C\[C@H](C)C(=O)/C=C/CC1CC(=O)NC(=O)C1)[C@@H]1OC(=O)/C=C/CC/C=C/C[C@@H](O)[C@@H]1C	2.98 µM (active)	–
C/C=C1/CN2C3CC1C1C=CC(=O)N4c5ccccc5[C@@]3(C[C@@H]2C2=C[C@H]3C5CC6N(CC[C@@]67c6ccccc6N(C2=O)[C@@H]37)C/C5=C/C)[C@H]14 (stereo partly drawn)	5.95 µM (active)	–
Oc1ccc(C2Oc3cc(O)c4c(c3[C@@H]2c2cc(O)cc(O)c2)[C@H]2C(c3ccc(O)cc3)c3c(O)cc5c(c3[C@H]2C4c2ccc(O)cc2)[C@H](c2cc(O)cc(O)c2)C(c2ccc(O)cc2)O5)cc1 (stereo partly drawn)	–	-20.6% (inactive)
COc1cc(O)c(C(=O)[C@@H]2[C@H](CC=C(C)C)C(C)=CC[C@H]2c2ccccc2)c(O)c1	13.3 µM (active)	–
C=C(C)CC[C@H](Cc1c(O)cc(O)c2c1O[C@H](c1ccc(O)cc1)CC2=O)C(=C)C	–	-24.9% (inactive)
COc1cc(/C=C/C(=O)OC[C@@H](Cc2ccc(O)c(OC)c2)[C@@H](COC(=O)/C=C/c2ccc(O)c(OC)c2)Cc2ccc(O)c(OC)c2)ccc1O	8.41 µM (active)	–
COc1c(O)cc2c(c1O)C(=O)c1c(coc1C)C2=O	–	-9.28% (inactive)
CC(C)C[C@@H]1c2c(O)c(C=O)c(O)c(C=O)c2O[C@]2(C)C=C[C@@H](C(C)C)C[C@H]12	–	-15.7% (inactive)

assay: UWB1.289 Cancer Cell Toxicity qHTS against the NCATS CANVASS Library (AID 1347347); details: UWB1.289 viability, CellTiter-Glo luminescence, 72 h; series mostly up to 38.3 µM; activity change, negative = cytotoxicity: at the top concentration; outcome: at the top concentration; note: nearly all actives have a fitted effect of over 60% in size
Method in brief: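 ATP content after 72 h treatment, detected by CellTiter-Glo luminescence (15min room-temperature development), reflects cell viability. Wells contained 1000 cells and received compounds at 11 concentrations.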

Compound	Potency	activity change, negative = cytotoxicity
CCC(=O)CCCCC[C@@H]1NC(=O)[C@H]2CCCCN2C(=O)[C@H](C(C)C)NC(=O)[C@H](Cc2cn(OC)c3ccccc23)NC1=O	7.47 µM (active)	–
C/C(=C\[C@H](C)C(=O)CCCC1CC(=O)NC(=O)C1)[C@@H]1OC(=O)/C=C/CC/C=C/[C@H](O)[C@@H](O)[C@@H]1C	1.18 µM (active)	–
O=c1cc(-c2ccc(O)c(O)c2)oc2cc(O[C@@H]3O[C@H](CO)[C@@H](O)[C@H](O)[C@H]3O)cc(O)c12	1.18 µM (active)	–
CC[C@H](C)[C@H]1NC(=O)[C@@H](NC(=O)C(C)C)[C@@H](C)OC(=O)[C@H](COC(=O)CNC(C)=O)NC(=O)[C@@H]([C@@H](C)O)NC(=O)[C@H](Cc2ccccc2)N(C)C(=O)[C@H](c2ccc(OC)cc2)NC1=O (Isobutyryl-T[d(aIle)][Phg(4-OMe)][NMeF][d(aThr)]S([Gly-Ac]); ester 1-C)	–	0.285% (inactive)
C[n+]1cc2cc(C(N)=O)[nH]c3c(=N)c(Cl)c(N)c1c23	–	-21.6% (inactive)
C/C1=C/[C@@H](C)[C@H](O)[C@@H](O)/C=C/CC/C=C/C(=O)O[C@@H]1[C@H](C)C(=O)CCCC1CC(=O)NC(=O)C1	–	-16% (inactive)
CC(=O)Oc1cc2c(c(OC(C)=O)c1C1CCc3cc(Cl)c(Cl)n31)C(=O)n1c-2cc(Cl)c1Cl (stereo not drawn)	3.34 µM (active)	–
CC(C)=CC[C@H]1C[C@@]2(CC=C(C)C)C(=O)[C@](CC=C(C)C)(C(=O)C(C(=O)c3ccccc3)=C2O)C1(C)C	8.38 µM (active)	–
C=C[C@](Cl)(CBr)CCC=C(C)C	–	-8.68% (inactive)
C=C1CC[C@@H](Br)C(C)(C)[C@]12CC=C(C)C(=O)C2	–	-1.18% (inactive)
C[C@H]1C=C[C@H]2CCCC[C@@H]2[C@H]1C(=O)[C@H]1CC2=C(C(=O)O)CCN2C1=O	–	-12.6% (inactive)
C/C(=C\[C@H](C)C(=O)/C=C/CC1CC(=O)NC(=O)C1)[C@@H]1OC(=O)/C=C/CC/C=C/C[C@@H](O)[C@@H]1C	2.98 µM (active)	–
C/C=C1/CN2C3CC1C1C=CC(=O)N4c5ccccc5[C@@]3(C[C@@H]2C2=C[C@H]3C5CC6N(CC[C@@]67c6ccccc6N(C2=O)[C@@H]37)C/C5=C/C)[C@H]14 (stereo partly drawn)	9.41 µM (active)	–
COc1cc(O)c(C(=O)[C@@H]2[C@H](CC=C(C)C)C(C)=CC[C@H]2c2ccccc2)c(O)c1	13.3 µM (active)	–
COc1cc(/C=C/C(=O)OC[C@@H](Cc2ccc(O)c(OC)c2)[C@@H](COC(=O)/C=C/c2ccc(O)c(OC)c2)Cc2ccc(O)c(OC)c2)ccc1O	10.6 µM (active)	–
C=CC(CCCCC)C1C(=O)NC(=O)C1C(=O)C1C2C(C)CC(C(=O)O)CC2CC1(O)C(=O)/C=C/C (stereo not drawn)	–	-16.8% (inactive)
C[C@]12CCC[C@](C)(C(=O)O)[C@@H]1CC[C@@]1(C)c3cocc3CC[C@H]21	–	-12.9% (inactive)
COc1c(O)cc2c(c1O)C(=O)c1c(coc1C)C2=O	–	-18.1% (inactive)
COc1cc2c(c(O)c1O)C(=O)c1c(coc1C)C2=O	13.3 µM (active)	–
CO[C@H]1[C@@H](OC(=O)/C(C)=C\[C@@H]2O[C@@H]2[C@H]2O[C@H]2C)[C@H](O)[C@H](OCC23C[C@@H]4[C@H](C)CC[C@H]4C4(C=O)CC2C=C(C(C)C)C34C(=O)O)O[C@@H]1C (stereo partly drawn)	–	-19.7% (inactive)
